Measured values taken from PubChem BioAssay AID463173 (ICCB-Longwood Screening Facility, Harvard Medical School, 2010).
Hit rate of the full screen: of about 52,000 compounds, about 4,300 (8.3%) were called active. Many of the other results were omitted from the sample, so actives are more common in it than they were. A number with no mark means an inactive call. Rule as the data show it: active = survival mostly below about 52% (no sharp cut-off); inactive = mostly above about 56%.

tested on: DeltatarO mutant; assay: growth inhibition of S. aureus wild type versus tarO mutant, primary screen, teichoic acid synthesis inhibitors, RN4220, OD600 (AID 463173); conditions: OD600, 18 h, active compounds read low, screened at 18.75 µg/mL (by protocol)

| Compound | survival |
| --- | --- |
| COc1ccc(CNC(=O)c2cc3ccccn3n2)cc1OC | 79% |
| Cc1cccc(-c2nc3c4ccccc4nc(NCCc4ccccc4)n3n2)c1 | 7% (active) |
| O=C(NCc1ccc(Cl)cc1)C1CCCN(c2nc3ccccc3n3cccc23)C1 (stereo not given) | 82% |
| CC1CCCCN1CCCNC(=O)c1[nH]c2ccccc2c1Sc1ccc(Cl)cc1 (stereo not given) | 1% (active) |
| CCc1cccc(NC(=O)c2cc(-c3ccccc3)n[nH]2)c1 | 90% |
| Cc1cccc(-c2nc3scc(CCNS(=O)(=O)c4ccc5c(c4)OCCO5)n3n2)c1 | 85% |
| CCN(CC)CCNC(=O)c1c(C)oc2ncnc(N3CCOCC3)c12 | 130% |
| COc1ccc(NC(=O)c2ccc3c(c2)CCN3S(=O)(=O)c2ccccc2)cc1 | 92% |
| CCN1CCN(C(c2cccc(OC)c2)c2c(O)cc(C)n(Cc3ccco3)c2=O)CC1 (stereo not given) | 120% |
| CCC(C)NC(=O)C1CCN(C(=O)c2ccc(-n3ccc4ccccc43)s2)CC1 (stereo not given) | 81% |
| COc1ccc(NC(=O)Cn2c(=O)n(-c3ccc(OC)cc3)c(=O)c3ccc(C(=O)NCc4ccc(C)cc4)cc32)cc1 | 77% |
| CCOC(=O)Cn1c(=O)n(-c2ccccc2OC)c2nc(-c3cccc(F)c3)nc(C(N)=O)c21 | 64% |
| CC(C)(C)c1ccc(C(=O)NCC(c2ccco2)S(=O)(=O)c2ccc(F)cc2)cc1 (stereo not given) | 126% |
| CC1CCC(NC(=O)c2ccc3c(c2)N(Cc2cccc(Cl)c2)C(=O)c2ccccc2S3(=O)=O)CC1 (stereo not given) | 74% |
| CC(C)CCNC(=O)c1ccc2c(c1)N(Cc1cccc(Cl)c1)C(=O)c1ccccc1S2 | 83% |
| CCn1c2ccccc2c2cc(CN3CCN(Cc4ccc(Cl)cc4)CC3)ccc21 | -1% (active) |
| CCCC1=Nc2cc(C(=O)N3CCC(C)CC3)ccc2Sc2ccc(C)cc21 | 97% |
| Cc1ccc2c(=O)cc(C(=O)Nc3sc4c(c3C(=O)NCC3CCCO3)CCCC4)oc2c1C (stereo not given) | 85% |
| Cc1ccc(NC(=O)N(Cc2c[nH]c3ccccc23)C2CCCCCC2)cc1C | 56% |
| Cn1c(=O)oc2cc(S(=O)(=O)N3CCCC(C(=O)NCc4ccc(F)cc4)C3)ccc21 (stereo not given) | 131% |
| Cc1ccc(NC(=O)N2CCN(c3nnc(C)c4c(C)n(-c5ccccc5)nc34)CC2)cc1Cl | 94% |
| Cc1c(Cl)cccc1NC(=O)C(=O)NCCc1csc2nc(-c3ccccc3F)nn12 | 6% (active) |
| O=S1(=O)CCC(N2C(=S)SC3CS(=O)(=O)CC32)C1 (stereo not given) | 96% |

| Compound | survival |
| --- | --- |
| COc1ccc(CCNC(=O)CCn2c(=O)c3cccn3c3ccc(F)cc32)cc1OC | 45% (active) |
| CCOC(=O)COc1ccc([N+](=O)[O-])cc1-c1ccnc2cc(-c3ccc(Cl)cc3)nn12 | 89% |
| Cc1ccc(Nc2c(-c3ccncc3)nc3ccc(C)cn23)cc1 | 102% |
| CN(C)c1ccc(C2C=C(c3ccccc3)Nc3nnnn32)cc1 (stereo not given) | 52% |
| O=C(Cn1cc(C(=O)c2cccs2)c2ccccc21)Nc1ccc(Br)cc1 | 127% |
| COc1ccc(NC(=O)C2CCC(CNS(=O)(=O)c3ccc(Br)s3)CC2)c(OC)c1 (stereo not given) | 74% |
| Cc1ccc(-c2cc(C(=O)Oc3ccccc3Cl)no2)cc1C | -1% (active) |
| COc1ccc(N2CC(NC(=O)/C=C\c3ccc(OC)c(OC)c3)CC2=O)cc1 (stereo not given) | 55% |
| CCN(CCCNC(=O)c1cc2c(=O)n(CC)c3ccccc3c2s1)Cc1ccccc1 | 101% |
| O=S(=O)(NCc1ccco1)c1cccc(S(=O)(=O)N2CCCCC2)c1 | 90% |
| CCCCCn1c(CCCNC(=O)c2ccc(Cl)cc2)nc2ccccc21 | 85% |
| COC(=O)c1ccc(NC(=O)CN(C)S(=O)(=O)c2ccc(Br)s2)cc1 | 73% |
| CSc1nc(N)c(C#N)c(C(C)C)c1C#N | 75% |
| Cc1ccc(NC(=O)Nc2ccc3nc(N4CCN(C)CC4)cc(C)c3c2)cc1C | 101% |
| COc1cccc(-c2cn3c(n2)sc2cc(C(=O)NCCCc4ccccc4)ccc23)c1 | 54% |
| O=C(CCc1ccccc1)NCc1ccc2c(c1)CCN2C(=O)c1ccc(Cl)cc1 | 77% |
| Cc1cc(C)c(NC(=O)CSc2nc3nccnc3c(=O)n2CCc2c[nH]c3ccccc23)c(C)c1 | 48% |
| COc1cc(Cl)c(NS(=O)(=O)c2ccc3c(c2)CC(C)N3C(=O)C2CCC2)c(OC)c1 (stereo not given) | 80% |
| CCc1c(C)nc2nncn2c1NCc1ccc(OC)cc1 | 85% |
| COc1cc(C(=O)Nc2ccc(-c3nc4cc(C)c(C)cc4o3)cc2)cc(OC)c1OC | 59% |
| Cc1cccc(N(CC(=O)NCCSc2ccc(Cl)cc2)S(C)(=O)=O)c1C | 38% (active) |
| CN1C(=O)c2ccccc2Sc2ccc(NC(=O)NCc3ccc(Cl)cc3)cc21 | 96% |
| Cn1c(=O)[nH]c2cc(-c3noc(-c4cccc(Cl)c4)n3)ccc21 | 87% |

| Compound | survival |
| --- | --- |
| COC(=O)C1=NNC2(c3ccc(C)cc3)C(=O)N(c3ccc(C)cc3)C(=O)C12 (stereo not given) | 107% |
| CCOC(=O)CC(NC(=O)c1cc2cc(OC)ccc2oc1=O)c1ccc(OC)cc1 (stereo not given) | 74% |
| CCN(CC)CCN(C(=O)c1ccco1)c1nc2ccc(Cl)cc2s1 | 66% |
| Cc1nc2ccn(Cc3ccco3)c(=O)c2cc1C(=O)NCc1ccc(Cl)cc1 | 47% (active) |
| Cn1c(COc2ccccc2Br)nc2ccccc21 | 92% |
| Cc1cccc(Nc2c(-c3ccsc3)nc3nc(C)cc(C)n23)c1 | 130% |
| Cc1cccc(N2C(=O)C(CC(=O)Nc3cccc(F)c3)N(CCc3ccncc3)C2=O)c1 (stereo not given) | 75% |
| Cc1cccc(-c2nc(CCNC(=O)Cc3ccc(F)cc3)cs2)c1 | 55% |
| CC1=C(C(=O)Nc2ccc(C)cc2C)C(c2ccc[nH]2)n2ncnc2N1 (stereo not given) | 89% |
| Cc1ccc2c(=O)cc(C(=O)Nc3c(C)cccc3C)oc2c1 | 44% (active) |
| O=C(Cn1cc(SCc2ccccc2F)c2ccccc21)N1CCCCCC1 | 73% |
| Cc1cccc2sc(N(Cc3cccnc3)C(=O)CCS(=O)(=O)c3ccccc3)nc12 | 89% |
| CCOC(=O)c1c(NC(=O)c2cc(-c3ccc(Br)cc3)on2)sc(C)c1C | 166% |
| CCOC(=O)c1c(NC(=O)c2ccc(S(=O)(=O)N(CCOC)CCOC)cc2)sc2c1CC(C)(C)NC2(C)C | 78% |
| COc1ccc(S(=O)(=O)c2c(Nc3c(C)cccc3C)sc(C(=O)c3ccc(F)cc3)c2N)cc1 | 98% |
| Cc1cc(Cl)ccc1NC(=O)CSc1nc2c(c(=O)[nH]1)CCC2 | 80% |
| Cc1ccc(C(=O)Nc2ccc(F)cc2)cc1S(=O)(=O)N1CCCCCC1 | 69% |
| Cc1ccccc1C(=O)NCc1nc(-c2ccc(Cl)cc2)no1 | 47% (active) |
| Cc1cc(Nc2cccc(Cl)c2)nc2ccc(NC(=O)Cc3cccc(C(F)(F)F)c3)cc12 | 64% |
| Cc1ccc(C)c(CSC2=NC(C)(C)Nc3ccccc32)c1 | 80% |
| Cc1cc(C)cc(NC(=O)Cn2c(=O)n(C(C)C)c(=O)c3oc4ccccc4c32)c1 | 48% |
| O=C(c1ccc(Cl)cc1)N1CCC(c2nc3ccccc3o2)CC1 | 79% |
| Cc1cc(N2CCN(c3cccc(C(F)(F)F)c3)CC2)n2nc(-c3ccccc3C)nc2n1 | 2% (active) |

| Compound | survival |
| --- | --- |
| O=C(CCSc1nnc(-c2ccco2)o1)Nc1ccccc1 | 86% |
| COCCn1c(SCC(=O)c2ccc(F)cc2)nc2cc(C(=O)NC3CCCC3)ccc2c1=O | 94% |
| Cc1ccccc1CN1CCc2nc(N3CCN(c4ccccn4)CC3)ncc2C1 | 94% |
| CCc1cccc(NC(=O)c2ccc(NC(=O)N3CCSc4ncccc43)cc2)c1 | -1% (active) |
| Cc1nc(SCC(=O)Nc2ccccc2Cl)cc(-c2ccccc2)n1 | 56% (active) |
| CCOC(=O)c1ccc(NC(=O)c2c(NCc3cccc(OC)c3OC)sc3c2CCC3)cc1 | 77% |
| COCCCn1c(=O)c2sccc2n2c(CCCC(=O)Nc3ccc(F)c(F)c3)nnc12 | 83% |
| CC1=Nc2cc(C(=O)NCCc3ccc(Cl)cc3)ccc2Sc2c(C)ccc(C)c21 | 74% |
| Cc1ccc(N2CCN(S(=O)(=O)c3nnc(NC(=O)c4ccc(C(C)C)cc4)s3)CC2)cc1 | 42% (active) |
| O=C(CNS(=O)(=O)c1ccc(Cl)cc1)NC1CCCC1 | 67% (active) |
| Oc1ccccc1-c1nc(/C=C/c2ccccc2)nn1-c1ccccc1 | 7% (active) |
| COc1cc(Nc2ncnc3onc(-c4ccc(Cl)cc4)c23)cc(OC)c1 | 94% |
| Cc1ccc(-c2ccc(=O)n(Cc3cc(C)ccc3C)n2)cc1 | 57% (active) |
| CCOc1ccc(CCNC(=O)c2ccc(Cn3c(=O)c4cccn4c4cccnc43)cc2)cc1 | 93% |
| COc1ccc(-c2nnn3c2nc(N2CCCC(C)C2)c2ccccc23)cc1 (stereo not given) | -3% (active) |
| COc1ccccc1NC(=O)CSc1ncc2c(n1)-c1ccccc1N(Cc1ccccc1C)S2(=O)=O | 101% |
| Cc1cccc(N2CCN(C(c3ccc(F)cc3)c3nnc(-c4ccccc4)o3)CC2)c1C (stereo not given) | 39% (active) |
| CC1CCN(c2cc3c(cc2F)c(=O)c(S(=O)(=O)c2cccc(Cl)c2)cn3Cc2ccccc2)CC1 | 80% |
| COc1ccc(Cl)cc1Nc1cc(C)nc2nc(-c3ccccc3C)nn12 | 70% |
| CCOc1ccccc1NC(=O)C1CCN(S(=O)(=O)c2cccc3nonc23)CC1 | 74% |
| CCOC(=O)c1cc2c(=O)n3ccccc3nc2n(CC2CCCO2)c1=NC(=O)c1ccccc1Br (stereo not given) | 47% (active) |
